# The campaign covered roughly 220,000 compounds. About 2,400 (1.1%) were called active.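 The calls were made as follows: active = inhibition above the campaign mean plus 3 SD over all tested compounds (cut at about 24% in these data); inactive = the rest.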 Only a selection was taken, and actives are over-represented in it overall.
# Assay: viability loss in Ba/F3 EpoR-JAK2V617F cells – cell-based, luminescence, JAK2V617F inhibitor project, primary screen (AID 1446);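 also: cytokine-independent growth of Ba/F3 cells driven by EpoR plus mutant JAK2; 0% = DMSO-treated cells and 100% = JAK inhibitor I control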
# Settings: ATP luminescence, at 5.6 µM, stronger effect = higher value
row,SMILES,inhibition
1,CC(=O)c1ccc(Oc2cc(C)nc(-n3nc(C)cc3C)n2)cc1,64.7% (active)
2,Cc1onc(NC(=O)c2ccc([N+](=O)[O-])o2)c1Br,2.15% (inactive)
3,CN(Cc1cccnc1)C(=O)c1cc(COc2ccc3ncccc3c2)on1,54.2% (active)
4,Cn1c(CCN2CCCCCC2)nc2cc(NC(=O)Nc3ccccc3)ccc21,77.4% (active)
5,COc1ccc(Cn2c(-c3ccc(Cl)cc3)c[n+]3ccccc23)cc1,88.9% (active)
6,NS(=O)(=O)c1ccc(NC(=O)COC(=O)c2ccc(Cl)nc2)cc1,0.7% (inactive)
7,CC(C)NC(=S)N1CCN(C(c2ccccc2)c2ccccc2)CC1,1.76% (inactive)
8,O=C(NC(Nc1nc2ccc([N+](=O)[O-])cc2s1)(C(F)(F)F)C(F)(F)F)c1ccccc1,70.1% (active)
9,CC(C)CN1CCNC(=O)C1CC(=O)N(C)CC1CCOCC1 (configuration not stated),-1.14% (inactive)
10,COc1ccc(C(=O)NC(=S)Nc2ccc(N3CCCC3)cc2)cc1OC,-0.26% (inactive)
11,COc1ccc(N=Nc2ccc(O)c(P(=O)(c3ccccc3)c3ccccc3)c2)cc1,-0.59% (inactive)
12,CCn1c2ccccc2c2cc(NC(=O)CNC)ccc21,-0.79% (inactive)
13,COc1cccc(C(=O)Nc2ccc(N3CCCC3)cc2)c1,59.5% (active)
14,CC1CCCCN1S(=O)(=O)c1ccc(S(=O)(=O)N(CC(=O)Nc2ccccc2)Cc2cccs2)cc1 (configuration not stated),-2.37% (inactive)
15,COc1ccc(Nc2cc(C)nc(-n3nc(C)cc3C)n2)cc1,76.7% (active)
16,COc1ccc(-c2csc(Nc3ccccn3)n2)cc1,-3.7% (inactive)
17,Cc1nc(N2CCC(C)CC2)c2c(C)c(C(=O)Nc3cc(F)ccc3C)sc2n1,2.17% (inactive)
18,Nc1ccc2nn(-c3ccc(Cl)cc3)nc2c1,-0.91% (inactive)
19,Cc1ccc(NC(=S)N(Cc2ccco2)C(C)c2cccs2)cc1 (configuration not stated),3.37% (inactive)
20,O=C(O)CS/C(=C\c1ccc(F)cc1)c1nc2ccccc2s1,-2.1% (inactive)
21,C/C(CC(=O)NC(C)(C)C)=N\NC(=O)c1ccco1,-1.54% (inactive)

row,SMILES,inhibition
1,COc1ccc(-c2csc(NC3OC(=O)c4ccccc43)n2)cc1 (configuration not stated),11.9% (inactive)
2,Cn1cccc1-c1nc2ccccc2n1C,3.85% (inactive)
3,Cc1ccc(CNC(=O)CCNC(=O)Cn2ccc3ccccc3c2=O)cc1,0.07% (inactive)
4,Cc1cc(N/N=C\c2ccc(Br)cc2)nc(-n2nc(C)cc2C)n1,-1.35% (inactive)
5,CC(=O)Nc1ccc(Nc2c3ccccc3nc3ccccc23)cc1,102% (active)
6,CC(=O)c1cnc(-c2ccccc2)s1,-0.87% (inactive)
7,O=C(CCl)N(Cc1cccc([N+](=O)[O-])c1)c1cccc(Cl)c1,84.1% (active)
8,O=C(COC(=O)c1ccc(O)cc1)Nc1nccs1,0.51% (inactive)
9,CCc1cc(C(=O)c2ccc(OC)cc2)c(NC(=O)CN2CCN(C)CC2)s1,-1.89% (inactive)
10,CC1=C/C(=N\S(=O)(=O)c2ccccc2)C(C(C)C)=CC1=O,-3.55% (inactive)
11,O=C(N/N=C\c1cc(Br)c(Br)o1)C1COc2ccccc2O1 (configuration not stated),-4.95% (inactive)
12,COc1ccc(CCNS(=O)(=O)c2ccc(C(=O)NCc3ccco3)cc2)cc1OC,-0.49% (inactive)
13,C/C(=N/NC(=O)CN1CCN(S(=O)(=O)c2ccc(Br)cc2)CC1)c1ccncc1,-1.23% (inactive)
14,Oc1ccc2ccccc2c1C=Nc1ccccc1,0.08% (inactive)
15,COc1ccc(C(=O)Nc2ccc(F)cc2F)cc1,-3.55% (inactive)
16,CCOC(=O)c1cnc(Nc2nc3ccccc3o2)nc1CSC(=S)N1CCCCC1,-2.9% (inactive)
17,Cc1ccc(S(=O)(=O)Nc2ccc3ncccc3c2)cc1,32.3% (active)
18,OCCN1CCN(C(=S)c2ccc(-c3ccccc3)cc2)CC1,-5.03% (inactive)
19,CCN(CC)S(=O)(=O)c1ccc(N(C)Cc2cccc(OC)c2OC)nc1,1.34% (inactive)
20,CCNc1nc(-c2cc3ccccc3o2)cs1,-1.02% (inactive)
21,C=CCNc1scc(-c2ccccc2)[n+]1CC=C,-1.89% (inactive)

row,SMILES,inhibition
1,COc1ccc(C(=O)NN(C)c2nc(-c3ccccc3)cc(C)c2S(C)(=O)=O)cc1,2.15% (inactive)
2,CCCCCN(C(=O)NC(=O)Nc1cccc(C)c1C)S(C)(=O)=O,1.95% (inactive)
3,COc1cccc(OC)c1C(=O)Nc1ccc(N2CCCCC2)cc1,-0.78% (inactive)
4,Cc1cc(C)n(CC(O)CN(c2ccccc2)S(=O)(=O)c2ccc3ccccc3c2)n1 (configuration not stated),0.98% (inactive)
5,COC(=O)C(C)Sc1nc2c(c(=O)n(C)c(=O)n2C)n1Cc1cccc(C)c1 (configuration not stated),-3.92% (inactive)
6,CCc1nnc(NC(=O)CSc2nnnn2-c2cccc(C(C)=O)c2)s1,-3.92% (inactive)
7,CC(C)OCCCNc1ncnc2c1[nH]c1ccc(F)cc12,64.7% (active)
8,Cc1cc(C)c(NC(=S)N2CCCC2C(=O)O)c(C)c1 (configuration not stated),-0.43% (inactive)
9,O=C(NNC(=O)c1ccccc1[N+](=O)[O-])Nc1ccccc1C(F)(F)F,-0.76% (inactive)
10,COc1ccc2nc(Nc3nc(-c4cc5ccccc5oc4=O)cs3)sc2c1,-2.4% (inactive)
11,CC(=O)NC(=S)Nc1ccc(NC(=S)NC(=O)c2ccc([N+](=O)[O-])cc2)cc1,-4.8% (inactive)
12,COc1ccc(C2CC(=O)Nc3cc(C)c(C)cc32)c(OC)c1OC (configuration not stated),0.14% (inactive)
13,Cc1nn(-c2ccccc2)c(NC(=O)c2cccs2)c(-c2ccc(Cl)cc2)c1=O,-2.34% (inactive)
14,Cc1ccc(N(C(=O)c2ccc(S(=O)(=O)N(C)C)cc2)C2C=CS(=O)(=O)C2)cc1 (configuration not stated),-0.1% (inactive)
15,C[C@H](NC(=O)c1ccccc1Cl)C(=O)OCCOc1cccc(Cl)c1,-3.18% (inactive)
16,Nc1nnc(SCC(=O)OCc2ccc(Cl)c(Cl)c2)s1,1.09% (inactive)
17,Cn1c(SCC(=O)N/N=C/c2ccc(O)c(O)c2)nc2ccccc21,0.9% (inactive)
18,Oc1ccc(/C=N/Nc2ccc(C(F)(F)F)cn2)cc1O,72% (active)
19,COc1ccc(C(=O)NNC(=S)NC(=O)c2ccccc2[N+](=O)[O-])cc1,0.22% (inactive)
20,Cn1nc(C(F)(F)F)cc1-c1ccc(/C=C(\C#N)C(=O)c2cccc(C(F)(F)F)c2)s1,-2.61% (inactive)
